The full ranking holds about 18,000 sequences; the median of “log2 normalized intensity” is about 0.36, and the highest 2% start at about 7.3. This is one part of a sample in which the highest values are shown more often than they occur.
target: T1, HNF4alpha8 (COS-7 nuclear extract) (Homo sapiens, UniProt P41235-5 1-452); assay: protein-binding microarray; COS-7 nuclear extract on double-stranded Agilent 4x180k PBM; binding buffer, salt, pH and temperature not given in the material; high values mean tight binding; details: chain copies: 2; label: 3' end of strand 1 on the slide; dsDNA, one strand shown
T1 sequence: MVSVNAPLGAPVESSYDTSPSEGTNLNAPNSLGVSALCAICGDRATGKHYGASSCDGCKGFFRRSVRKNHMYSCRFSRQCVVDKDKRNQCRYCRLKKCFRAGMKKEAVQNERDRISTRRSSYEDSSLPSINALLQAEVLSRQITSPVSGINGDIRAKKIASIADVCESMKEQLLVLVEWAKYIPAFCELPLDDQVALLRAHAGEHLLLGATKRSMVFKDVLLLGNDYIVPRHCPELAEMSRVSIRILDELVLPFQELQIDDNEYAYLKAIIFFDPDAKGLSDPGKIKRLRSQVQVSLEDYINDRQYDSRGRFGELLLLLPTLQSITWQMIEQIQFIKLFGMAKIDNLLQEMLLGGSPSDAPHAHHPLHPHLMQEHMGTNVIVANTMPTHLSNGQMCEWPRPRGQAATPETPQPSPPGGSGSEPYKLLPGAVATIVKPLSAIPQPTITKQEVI
Procedure, shortened: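 A human HNF4α isoform was expressed in COS-7 cells by transient CaPO4 transfection, and nuclear extracts were prepared. These were applied to a custom Agilent SurePrint G3 4x180k array carrying ~44,000 test sequences in quadruplicate as double-stranded ~60-nt oligonucleotides, and an Agilent G2565CA scanner imaged bound HNF4α at 2-µm resolution. The background-corrected, normalized gProcessedSignal from Agilent software was used as the binding signal.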

Row | Sequence | binding signal [log2 normalized intensity]
1 | TTTCTCTTTTGACCTTTGGACTTTCACATTGCCTAGGGAGATTAGAGTATCGGTCGA | 11
2 | TCAGTTTCATTGCACTTTGCCCTCTCTTCAGCCTAGGGAGATTAGAGTATCGGTCGA | 7.35
3 | CTCGGCATCATGCCCTTTGGCCCCCAGAGCGCCTAGGGAGATTAGAGTATCGGTCGA | 7.18
4 | CTTCAAGTCAGTCAAAATGAATAGTCCTTTGCCTAGGGAGATTAGAGTATCGGTCGA | 0.855
5 | GCTCCTGTTCCTTTGTTACACTGGCTGCCCGCCTAGGGAGATTAGAGTATCGGTCGA | 2.08
6 | CAGGGTGGGGTCTCGCTGCTTCGGCCTTTGGCCTAGGGAGATTAGAGTATCGGTCGA | 1.11
7 | TGTATACTTATGTAGAAAGATATCTCTGTGGCCTAGGGAGATTAGAGTATCGGTCGA | 1.3
8 | CCAGCTAGAAGCAGTGGGACAAAGGTCACAGCCTAGGGAGATTAGAGTATCGGTCGA | 6.82
9 | CCACAACCTACCCTTTGCCCTGGACATATTGCCTAGGGAGATTAGAGTATCGGTCGA | 3.27
10 | GTTTCTCAAGTGATCGAAGGTCAACTTATCGCCTAGGGAGATTAGAGTATCGGTCGA | 4.63
11 | TGAGTATCCAAAGGTCAGTGACAAATGTCAGCCTAGGGAGATTAGAGTATCGGTCGA | 4.51
12 | TCACCTCGCTCCCCTCCTGTCAGTTTATTTGCCTAGGGAGATTAGAGTATCGGTCGA | 2.3
13 | GGCAGGGCCAGATAAAGCAGGTTGTACCTTGCCTAGGGAGATTAGAGTATCGGTCGA | 3.15
14 | TCAGACAAGTTGCAGGGATGGACTTTAATCGCCTAGGGAGATTAGAGTATCGGTCGA | 7.17
15 | CACTTTCCACTCTCTACTGATATGTCCTCCGCCTAGGGAGATTAGAGTATCGGTCGA | 1.83
16 | AGGTGAATGTACAAAGGTCAACGGCACAAGGCCTAGGGAGATTAGAGTATCGGTCGA | 5.02
17 | TCCTTCTTGCTTAGGATAGGGTCAGTCTTTGCCTAGGGAGATTAGAGTATCGGTCGA | 2.48
18 | TTTTTTTTTTGAGATGGAATCTTGCCCTGTGCCTAGGGAGATTAGAGTATCGGTCGA | 3.54
19 | AAATCATGGATCTGTGCTCAGATCCTGCTCGCCTAGGGAGATTAGAGTATCGGTCGA | -0.984
20 | GAGACTTTGGACTTTGGACTTGGGACTTTCGCCTAGGGAGATTAGAGTATCGGTCGA | 9.81
21 | CAAGAATGCAAAGCCCTGGCTGACCTTTAGGCCTAGGGAGATTAGAGTATCGGTCGA | 5.88
22 | TCTGGTGCCAAGGAGCCTCTGCAACCTTTGGCCTAGGGAGATTAGAGTATCGGTCGA | 3.43
23 | ACTACATTTCCAAGACCTCTTTGCGGATAGGCCTAGGGAGATTAGAGTATCGGTCGA | -0.337
24 | CACCCAGAACTTTGACCGTTTGATTATTTGGCCTAGGGAGATTAGAGTATCGGTCGA | 2.96

Reference: publication PMC10726135, “HNF4α isoforms regulate the circadian balance between carbohydrate and lipid metabolism in the liver”
